# Assay results taken from ChEMBL document CHEMBL2218924, “A broad activity screen in support of a chemogenomic map for kinase signalling research and drug discovery” (Biochem J, 2013).
# Columns and labels:
# [1] = molecular target: BDNF/NT-3 growth factors receptor (Homo sapiens) (UniProt Q16620); details: at 10 µM
# [2] = molecular target: T1, Tyrosine-protein kinase TXK (Homo sapiens) (UniProt P42681); details: at 1 µM
# T1 sequence (whole entry): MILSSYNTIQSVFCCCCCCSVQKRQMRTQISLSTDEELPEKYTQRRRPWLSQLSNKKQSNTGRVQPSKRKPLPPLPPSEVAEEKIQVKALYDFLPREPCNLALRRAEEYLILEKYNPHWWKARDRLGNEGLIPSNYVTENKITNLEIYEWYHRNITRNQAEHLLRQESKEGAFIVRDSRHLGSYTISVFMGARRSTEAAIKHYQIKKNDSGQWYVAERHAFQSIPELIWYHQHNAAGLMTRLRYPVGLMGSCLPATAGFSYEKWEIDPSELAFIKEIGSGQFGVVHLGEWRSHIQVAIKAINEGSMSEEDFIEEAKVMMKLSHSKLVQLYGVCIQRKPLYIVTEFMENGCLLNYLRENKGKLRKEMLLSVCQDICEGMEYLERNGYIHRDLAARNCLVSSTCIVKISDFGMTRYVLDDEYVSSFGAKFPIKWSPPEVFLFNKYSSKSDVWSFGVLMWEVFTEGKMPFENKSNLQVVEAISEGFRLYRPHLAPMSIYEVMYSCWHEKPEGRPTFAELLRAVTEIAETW
# [3] = molecular target: T1, Tyrosine-protein kinase TXK (Homo sapiens); details: at 10 µM
# [4] = molecular target: T2, Serine/threonine-protein kinase ULK2 (Homo sapiens) (UniProt Q8IYT8); details: at 1 µM
# T2 sequence (whole entry): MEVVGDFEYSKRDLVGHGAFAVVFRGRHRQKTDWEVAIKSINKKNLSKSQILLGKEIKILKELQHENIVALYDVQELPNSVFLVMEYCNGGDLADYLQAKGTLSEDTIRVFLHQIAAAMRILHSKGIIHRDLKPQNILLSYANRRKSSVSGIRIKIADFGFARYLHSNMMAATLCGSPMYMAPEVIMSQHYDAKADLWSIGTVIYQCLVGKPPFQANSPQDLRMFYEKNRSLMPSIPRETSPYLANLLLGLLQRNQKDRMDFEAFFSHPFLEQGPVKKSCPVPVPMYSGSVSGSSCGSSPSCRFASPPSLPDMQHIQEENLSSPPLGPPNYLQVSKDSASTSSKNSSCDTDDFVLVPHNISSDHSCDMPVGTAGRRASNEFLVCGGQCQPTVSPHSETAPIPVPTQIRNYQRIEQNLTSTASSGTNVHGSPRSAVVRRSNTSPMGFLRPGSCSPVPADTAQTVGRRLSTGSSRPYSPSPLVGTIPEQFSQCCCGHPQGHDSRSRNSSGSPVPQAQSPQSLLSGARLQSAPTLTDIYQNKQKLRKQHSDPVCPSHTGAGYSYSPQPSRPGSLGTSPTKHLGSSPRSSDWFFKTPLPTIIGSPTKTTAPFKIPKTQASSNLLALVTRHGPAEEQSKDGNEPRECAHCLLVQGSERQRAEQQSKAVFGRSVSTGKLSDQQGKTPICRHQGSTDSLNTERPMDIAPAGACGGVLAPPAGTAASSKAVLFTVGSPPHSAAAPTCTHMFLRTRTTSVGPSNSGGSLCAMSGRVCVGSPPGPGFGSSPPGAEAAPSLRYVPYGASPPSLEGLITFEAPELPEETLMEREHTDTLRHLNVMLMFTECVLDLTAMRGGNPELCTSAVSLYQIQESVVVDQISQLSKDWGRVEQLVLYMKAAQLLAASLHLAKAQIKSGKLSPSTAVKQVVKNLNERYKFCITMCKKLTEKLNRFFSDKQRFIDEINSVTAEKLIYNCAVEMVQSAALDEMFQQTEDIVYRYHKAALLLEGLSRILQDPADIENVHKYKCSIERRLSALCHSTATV
# [5] = molecular target: T2, Serine/threonine-protein kinase ULK2 (Homo sapiens); details: at 10 µM
# [6] = molecular target: T3, Serine/threonine-protein kinase ULK3 (Homo sapiens) (UniProt Q6PHR2); details: at 1 µM
# T3 sequence (whole entry): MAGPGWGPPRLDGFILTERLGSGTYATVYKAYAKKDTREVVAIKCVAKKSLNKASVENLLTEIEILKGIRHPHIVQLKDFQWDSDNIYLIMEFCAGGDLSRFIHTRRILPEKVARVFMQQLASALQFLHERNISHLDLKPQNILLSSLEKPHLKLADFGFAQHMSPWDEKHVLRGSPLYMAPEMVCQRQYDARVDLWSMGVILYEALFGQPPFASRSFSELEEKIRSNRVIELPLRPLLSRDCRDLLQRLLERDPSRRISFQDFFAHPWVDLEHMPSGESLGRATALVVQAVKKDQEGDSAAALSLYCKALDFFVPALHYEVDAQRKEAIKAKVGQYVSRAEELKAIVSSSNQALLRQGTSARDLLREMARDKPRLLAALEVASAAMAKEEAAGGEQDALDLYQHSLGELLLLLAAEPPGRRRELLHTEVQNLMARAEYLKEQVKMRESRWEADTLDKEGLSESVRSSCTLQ
# [7] = molecular target: T3, Serine/threonine-protein kinase ULK3 (Homo sapiens); details: at 10 µM
# [8] = molecular target: Serine/threonine-protein kinase VRK2 (Homo sapiens) (UniProt Q86Y07); details: at 1 µM
# [9] = molecular target: Serine/threonine-protein kinase VRK2 (Homo sapiens) (UniProt Q86Y07); details: at 10 µM
# [10] = molecular target: Serine/threonine-protein kinase WNK2 (Homo sapiens) (UniProt Q9Y3S1); details: at 1 µM
# [11] = molecular target: Serine/threonine-protein kinase WNK2 (Homo sapiens) (UniProt Q9Y3S1); details: at 10 µM
# [12] = molecular target: Serine/threonine-protein kinase WNK3 (Homo sapiens) (UniProt Q9BYP7); details: at 1 µM
# [13] = molecular target: Serine/threonine-protein kinase WNK3 (Homo sapiens) (UniProt Q9BYP7); details: at 10 µM
# [14] = molecular target: Tyrosine-protein kinase Yes (Homo sapiens) (UniProt P07947); details: at 1 µM
# [15] = molecular target: Tyrosine-protein kinase Yes (Homo sapiens) (UniProt P07947); details: at 10 µM
# [16] = molecular target: T4, Tyrosine-protein kinase ZAP-70 (Homo sapiens) (UniProt P43403); details: at 1 µM
# T4 sequence (whole entry): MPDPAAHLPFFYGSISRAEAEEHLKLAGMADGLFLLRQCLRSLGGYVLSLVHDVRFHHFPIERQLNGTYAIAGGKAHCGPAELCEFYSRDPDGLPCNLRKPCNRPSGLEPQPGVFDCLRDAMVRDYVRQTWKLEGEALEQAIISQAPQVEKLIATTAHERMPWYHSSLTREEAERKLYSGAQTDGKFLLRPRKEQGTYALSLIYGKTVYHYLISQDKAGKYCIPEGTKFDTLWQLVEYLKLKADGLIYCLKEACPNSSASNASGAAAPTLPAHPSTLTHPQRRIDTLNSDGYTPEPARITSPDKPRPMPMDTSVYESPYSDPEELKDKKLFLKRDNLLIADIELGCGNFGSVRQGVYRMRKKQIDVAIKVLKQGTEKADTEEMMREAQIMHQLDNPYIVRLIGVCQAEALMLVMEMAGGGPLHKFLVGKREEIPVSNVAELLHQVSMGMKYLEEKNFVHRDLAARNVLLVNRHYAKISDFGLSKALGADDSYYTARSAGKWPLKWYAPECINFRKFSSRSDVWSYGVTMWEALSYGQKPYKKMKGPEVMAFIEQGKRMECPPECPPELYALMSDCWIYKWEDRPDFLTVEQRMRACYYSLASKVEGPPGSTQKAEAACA
# [17] = molecular target: Death-associated protein kinase 3 (Homo sapiens) (UniProt O43293); details: at 1 µM
# [18] = molecular target: Death-associated protein kinase 3 (Homo sapiens) (UniProt O43293); details: at 10 µM
# [19] = molecular target: RAF proto-oncogene serine/threonine-protein kinase (Homo sapiens) (UniProt P04049); details: at 1 µM
# [20] = molecular target: RAF proto-oncogene serine/threonine-protein kinase (Homo sapiens) (UniProt P04049); details: at 10 µM
# Death-associated protein kinase 3 (Homo sapiens), sequence (O43293 whole entry, looked up): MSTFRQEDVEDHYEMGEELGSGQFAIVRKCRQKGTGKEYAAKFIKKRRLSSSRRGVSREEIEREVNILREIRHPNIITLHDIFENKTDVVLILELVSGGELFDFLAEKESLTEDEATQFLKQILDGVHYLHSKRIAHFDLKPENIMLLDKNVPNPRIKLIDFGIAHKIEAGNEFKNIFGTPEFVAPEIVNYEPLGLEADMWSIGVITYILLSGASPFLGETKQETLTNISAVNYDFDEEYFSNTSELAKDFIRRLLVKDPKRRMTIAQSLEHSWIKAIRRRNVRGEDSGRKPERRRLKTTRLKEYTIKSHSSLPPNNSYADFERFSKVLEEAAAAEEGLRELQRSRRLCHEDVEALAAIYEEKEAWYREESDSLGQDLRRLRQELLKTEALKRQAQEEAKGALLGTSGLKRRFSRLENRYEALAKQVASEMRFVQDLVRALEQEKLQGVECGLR
# BDNF/NT-3 growth factors receptor (Homo sapiens), sequence (Q16620 32-822 limits assumed): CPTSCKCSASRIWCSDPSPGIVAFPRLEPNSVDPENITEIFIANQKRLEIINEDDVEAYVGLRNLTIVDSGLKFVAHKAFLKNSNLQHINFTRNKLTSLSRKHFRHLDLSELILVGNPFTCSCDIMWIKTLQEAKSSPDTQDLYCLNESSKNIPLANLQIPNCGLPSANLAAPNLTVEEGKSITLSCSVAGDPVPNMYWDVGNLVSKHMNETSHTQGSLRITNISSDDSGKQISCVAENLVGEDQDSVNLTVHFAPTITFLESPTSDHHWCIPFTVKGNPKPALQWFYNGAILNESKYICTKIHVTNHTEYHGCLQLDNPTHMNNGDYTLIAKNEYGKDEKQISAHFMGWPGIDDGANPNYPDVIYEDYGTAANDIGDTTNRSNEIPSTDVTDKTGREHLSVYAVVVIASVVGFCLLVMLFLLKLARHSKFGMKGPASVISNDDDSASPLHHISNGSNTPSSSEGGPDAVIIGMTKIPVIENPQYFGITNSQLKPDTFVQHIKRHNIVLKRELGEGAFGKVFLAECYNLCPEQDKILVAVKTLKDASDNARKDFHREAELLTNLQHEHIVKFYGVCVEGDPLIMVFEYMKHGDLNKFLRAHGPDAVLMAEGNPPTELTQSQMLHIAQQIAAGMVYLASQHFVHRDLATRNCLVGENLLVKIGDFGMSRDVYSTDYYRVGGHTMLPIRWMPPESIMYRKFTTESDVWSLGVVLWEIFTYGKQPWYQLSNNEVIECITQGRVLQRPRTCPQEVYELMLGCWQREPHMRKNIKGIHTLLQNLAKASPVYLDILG
# Tyrosine-protein kinase Yes (Homo sapiens), sequence (P07947 2-543 limits assumed): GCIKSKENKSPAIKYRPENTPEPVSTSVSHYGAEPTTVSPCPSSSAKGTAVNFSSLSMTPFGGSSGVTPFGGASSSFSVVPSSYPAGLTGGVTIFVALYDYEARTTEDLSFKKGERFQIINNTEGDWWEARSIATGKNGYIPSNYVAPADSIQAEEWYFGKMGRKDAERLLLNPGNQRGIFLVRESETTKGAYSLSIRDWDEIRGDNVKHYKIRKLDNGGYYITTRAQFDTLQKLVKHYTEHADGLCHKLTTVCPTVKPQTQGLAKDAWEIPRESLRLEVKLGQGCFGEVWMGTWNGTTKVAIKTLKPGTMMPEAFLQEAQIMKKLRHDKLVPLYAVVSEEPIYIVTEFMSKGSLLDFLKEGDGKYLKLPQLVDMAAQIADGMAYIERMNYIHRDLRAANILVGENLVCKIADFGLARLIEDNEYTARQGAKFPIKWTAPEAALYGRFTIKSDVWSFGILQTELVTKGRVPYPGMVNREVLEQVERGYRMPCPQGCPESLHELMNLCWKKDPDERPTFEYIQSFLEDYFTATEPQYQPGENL
# Serine/threonine-protein kinase WNK3 (Homo sapiens), sequence (Q9BYP7 whole entry): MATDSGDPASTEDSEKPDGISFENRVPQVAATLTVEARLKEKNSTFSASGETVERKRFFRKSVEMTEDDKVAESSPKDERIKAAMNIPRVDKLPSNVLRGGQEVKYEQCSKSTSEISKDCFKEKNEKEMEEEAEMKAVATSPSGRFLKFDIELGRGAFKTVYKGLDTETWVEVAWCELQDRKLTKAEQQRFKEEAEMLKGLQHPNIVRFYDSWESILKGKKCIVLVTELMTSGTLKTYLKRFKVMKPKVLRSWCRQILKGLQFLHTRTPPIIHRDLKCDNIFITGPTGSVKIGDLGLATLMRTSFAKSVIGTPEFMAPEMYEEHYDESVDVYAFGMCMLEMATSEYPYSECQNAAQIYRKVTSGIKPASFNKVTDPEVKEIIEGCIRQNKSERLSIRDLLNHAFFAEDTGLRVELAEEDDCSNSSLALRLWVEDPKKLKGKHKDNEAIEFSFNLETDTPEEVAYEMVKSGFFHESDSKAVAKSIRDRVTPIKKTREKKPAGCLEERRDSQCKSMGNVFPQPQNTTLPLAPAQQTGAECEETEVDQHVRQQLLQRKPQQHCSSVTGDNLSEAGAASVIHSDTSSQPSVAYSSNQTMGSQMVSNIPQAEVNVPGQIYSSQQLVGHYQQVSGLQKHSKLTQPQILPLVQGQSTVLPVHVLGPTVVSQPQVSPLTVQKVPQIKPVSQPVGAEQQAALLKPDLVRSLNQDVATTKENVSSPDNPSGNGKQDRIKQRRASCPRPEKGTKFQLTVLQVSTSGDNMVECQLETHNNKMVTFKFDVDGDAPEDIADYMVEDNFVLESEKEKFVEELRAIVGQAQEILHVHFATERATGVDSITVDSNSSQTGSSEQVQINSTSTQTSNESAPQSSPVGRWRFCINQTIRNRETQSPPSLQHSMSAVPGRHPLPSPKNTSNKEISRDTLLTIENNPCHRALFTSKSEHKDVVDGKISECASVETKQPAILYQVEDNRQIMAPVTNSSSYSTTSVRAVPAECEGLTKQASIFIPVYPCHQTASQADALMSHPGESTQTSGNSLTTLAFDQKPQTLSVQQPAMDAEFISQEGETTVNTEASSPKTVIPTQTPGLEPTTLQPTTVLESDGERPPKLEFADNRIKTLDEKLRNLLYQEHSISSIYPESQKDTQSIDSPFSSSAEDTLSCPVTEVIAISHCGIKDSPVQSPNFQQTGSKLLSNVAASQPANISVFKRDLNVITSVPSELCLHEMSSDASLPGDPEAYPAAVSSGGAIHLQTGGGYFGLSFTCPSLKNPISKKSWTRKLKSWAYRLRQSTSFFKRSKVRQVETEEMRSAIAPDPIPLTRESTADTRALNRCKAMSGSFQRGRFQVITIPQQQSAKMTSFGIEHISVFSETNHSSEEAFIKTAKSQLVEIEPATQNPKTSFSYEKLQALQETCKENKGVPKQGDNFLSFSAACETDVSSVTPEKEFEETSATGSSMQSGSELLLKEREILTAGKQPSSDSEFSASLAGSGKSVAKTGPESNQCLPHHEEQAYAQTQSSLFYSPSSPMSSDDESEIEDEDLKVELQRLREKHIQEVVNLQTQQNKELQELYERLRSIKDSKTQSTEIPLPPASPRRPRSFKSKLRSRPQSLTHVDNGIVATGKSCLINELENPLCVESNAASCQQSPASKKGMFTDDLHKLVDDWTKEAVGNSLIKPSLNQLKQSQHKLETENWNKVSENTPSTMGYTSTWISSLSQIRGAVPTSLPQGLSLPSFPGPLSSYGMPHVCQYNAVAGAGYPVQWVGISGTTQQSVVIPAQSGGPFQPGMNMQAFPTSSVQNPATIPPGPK
# RAF proto-oncogene serine/threonine-protein kinase (Homo sapiens), sequence (P04049 whole entry): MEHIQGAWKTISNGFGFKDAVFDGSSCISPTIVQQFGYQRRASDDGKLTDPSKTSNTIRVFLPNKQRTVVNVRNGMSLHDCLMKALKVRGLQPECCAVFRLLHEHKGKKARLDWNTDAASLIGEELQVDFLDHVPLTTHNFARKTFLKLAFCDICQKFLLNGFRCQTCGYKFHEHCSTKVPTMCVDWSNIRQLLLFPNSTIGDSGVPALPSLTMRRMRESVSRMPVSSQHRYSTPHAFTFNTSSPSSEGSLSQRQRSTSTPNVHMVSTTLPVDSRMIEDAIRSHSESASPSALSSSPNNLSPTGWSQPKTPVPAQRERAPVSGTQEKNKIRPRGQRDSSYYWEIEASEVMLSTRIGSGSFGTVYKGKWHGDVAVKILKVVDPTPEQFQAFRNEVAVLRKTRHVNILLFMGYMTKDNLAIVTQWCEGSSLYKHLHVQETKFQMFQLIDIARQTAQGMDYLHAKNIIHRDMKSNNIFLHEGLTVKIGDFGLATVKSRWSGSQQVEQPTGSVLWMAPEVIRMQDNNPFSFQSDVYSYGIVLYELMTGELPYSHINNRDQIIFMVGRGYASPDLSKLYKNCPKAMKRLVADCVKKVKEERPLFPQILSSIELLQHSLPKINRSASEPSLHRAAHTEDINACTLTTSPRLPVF
# Serine/threonine-protein kinase VRK2 (Homo sapiens), sequence (Q86Y07 whole entry): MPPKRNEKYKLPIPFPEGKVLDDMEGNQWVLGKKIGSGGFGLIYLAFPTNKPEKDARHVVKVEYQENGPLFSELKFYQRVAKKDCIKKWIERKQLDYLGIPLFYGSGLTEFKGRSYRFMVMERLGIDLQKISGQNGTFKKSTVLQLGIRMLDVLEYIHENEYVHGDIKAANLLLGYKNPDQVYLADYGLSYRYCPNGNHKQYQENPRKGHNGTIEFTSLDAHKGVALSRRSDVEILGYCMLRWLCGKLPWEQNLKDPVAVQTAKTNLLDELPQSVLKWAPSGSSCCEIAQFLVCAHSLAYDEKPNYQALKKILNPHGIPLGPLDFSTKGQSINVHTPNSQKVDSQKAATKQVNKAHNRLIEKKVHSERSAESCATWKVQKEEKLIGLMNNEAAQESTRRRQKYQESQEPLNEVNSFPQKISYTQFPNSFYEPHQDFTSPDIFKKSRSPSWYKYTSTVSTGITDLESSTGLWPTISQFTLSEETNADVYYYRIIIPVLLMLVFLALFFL
SMILES,residual activity [1] [%],residual activity [2] [%],residual activity [3] [%],residual activity [4] [%],residual activity [5] [%],residual activity [6] [%],residual activity [7] [%],residual activity [8],residual activity [9] [%],residual activity [10],residual activity [11] [%],residual activity [12],residual activity [13] [%],residual activity [14] [%],residual activity [15] [%],residual activity [16] [%],residual activity [17] [%],residual activity [18] [%],residual activity [19] [%],residual activity [20] [%]
CCN(CC)CCCCN1c2ccccc2Oc2ccc(Cl)cc21,87,99,81,116,96,111,98,126% (inactive),99,122% (inactive),89,126% (inactive),104,106,94,113,99,109,93,100
Cc1cc(Nc2nc(-c3ccccc3)nc3ccccc23)n[nH]1,0,30,2,,,29,4,,,74% (inactive),27,74% (inactive),31,6,1,114,46,13,,62
N#CCCc1ccc2c(c1)-c1[nH]c3ccc([N+](=O)[O-])cc3c1CC(=O)N2,65,26,9,47,21,33,6,,,,,,,9,0,,,,,
Nc1n[nH]c2nnc(-c3c(-c4ccccc4)nn4ccccc34)cc12,52,77,60,95,96,92,87,89% (inactive),68,88% (inactive),90,83% (inactive),86,93,33,100,105,88,80,62
O=C1c2ccccc2-[n+]2ccc3c([nH]c4ccccc43)c21,89,75,75,,96,92,95,93% (inactive),92,95% (inactive),92,91% (inactive),93,113,86,128,73,78,71,73
Cc1cc2ncc(-c3ccccc3)nc2cc1C,53,90,84,104,88,107,96,105% (inactive),96,99% (inactive),93,96% (inactive),92,109,106,96,,100,97,83
COc1cc2ncnc(Nc3ccc(NC(=O)c4ccccc4)cc3)c2cc1OC,21,95,82,108,104,99,69,110% (inactive),55,52% (inactive),25,59% (inactive),23,96,30,,97,84,86,93
Oc1n[nH]c2nnc(-c3c(-c4ccccc4)nn4ccccc34)cc12,84,73,67,91,91,92,95,89% (inactive),82,93% (inactive),86,92% (inactive),83,104,91,105,66,48,73,77
Nc1cccc(-c2cc3c(Oc4cccc(O)c4)ncnc3[nH]2)c1,44,27,3,,76,31,6,100% (inactive),89,88% (inactive),40,93% (inactive),49,1,-1,,92,,36,10
O=C1Nc2ccc(Br)cc2/C1=C\c1cc2c([nH]1)CCCC2,44,107,76,,,52,55,,,110% (inactive),84,118% (inactive),105,79,63,112,,,99,102
